The structures appear in SMILES notation. Compounds without any hit were thinned out: in the full panel of roughly 83,000, 20% have a hit.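 The endpoint reported here, percent growth, reads 100 for growth as untreated, 0 for no net growth and -100 for all cells dead.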 Unmarked numbers belong to inactive results. Active and inactive are the calls of the source. Rule for the calls: active = growth percent below 10; inactive = the rest.

Common to all, as to assay: NCI-60 one-dose screen, 48 h (100 = growth as untreated, 0 = no growth, -100 = all killed)
Details in all cases: 10 µM unless noted

For assay [1], the system named is HCT-15 colon.
In assay [2] the test system is HT29 colon.
The test system of assay [3] is SNB-75 CNS.
Assay [4] deals with SNB-19 CNS.
For assay [5], the system named is U251 CNS.
In assay [6] the test system is PC-3 prostate.
Assay [7] has as its system SK-MEL-5 melanoma.
Assay [8] deals with UACC-62 melanoma.
Assay [9] has as its system LOX IMVI melanoma.
In assay [10] the test system is SK-MEL-28 melanoma.
Assay [11] has as its system SK-MEL-2 melanoma.
For assay [12], the system named is EKVX NSCLC.
Assay [13] has as its system SN12C renal.
Assay [14] concerns UO-31 renal.
For assay [15], the system named is TK-10 renal.
In assay [16] the test system is ACHN renal.
Assay [17] concerns CAKI-1 renal.
Assay [18] relates to A498 renal.
Assay [19] deals with CCRF-CEM leukemia.
Assay [20] relates to MOLT-4 leukemia.

With `CNC(=O)c1c(NC(=O)c2ccc(C(F)(F)F)cc2)sc2c1CCC(=O)C2`, the growth in assay [1] was -54.1% (active); in assay [2], 5.12% (active); in assay [3], -17.4% (active); in assay [4], 2.58% (active); in assay [5], -12.8% (active); in assay [6], -30.9% (active). Besides, the growth in assay [7] was -71.6% (active); in assay [8] it was -29.1% (active); in [9] it was 1.51% (active); in assay [10], 4.24% (active); in assay [11], -12.1% (active); in [12], 9.76% (active). The growth in [13] was 5.31% (active); in [14], -94.3% (active); in assay [15], 34.2%; in assay [16] it was -20.3% (active); in [17], -32.9% (active); in [18], -12.5% (active). Further, the results for the growth in [19] and in assay [20] were -5.31% (active) and 2.28% (active), respectively.
For `Oc1c(Cl)cc(Cl)c2ccc(Cn3cc(-c4ccc(C(F)(F)F)cc4)nn3)nc12`, the growth is 31.3% in [1]; 74.2% in [2]; 74.1% in assay [3]; 93.3% in assay [4]; 99.8% in assay [5]; 74.6% in [6]. Moreover, the growth in assay [7] is 98.8%; in assay [8] it was 73.9%; in assay [9], 9.23% (active); in assay [10], 51.2%; in assay [11] it was 95.4%; in assay [12] it was 81%. For the same compound, the growth in assay [13] is 76.9%; in assay [14], 68.5%; in assay [15], 97.3%; in assay [16] it was 36.7%; in assay [17], 21%; in assay [18], 83.7%. The figures for the growth in assay [19] and in [20] were 6.1% (active) and -8.16% (active), respectively.
In the case of `Cc1nn(-c2ccccc2)c(Oc2ccccn2)c1-c1nc2ccccc2s1`, the growth was 91.4% in [1]; 92.6% in [2]; 97% in assay [3]; 100% in [4]; 97.8% in assay [5]; 91% in assay [6]. Besides, the growth was 84.4% in assay [7]; 91.4% in assay [8]; 97.3% in assay [9]; 106% in [10]; 99.2% in [11]; 90.4% in assay [12]. Also, the growth is 100% in [13]; 88.2% in [14]; 103% in assay [15]; 98.3% in [16]; 82.3% in assay [17]; 106% in assay [18]. Moreover, the results for the growth in [19] and in assay [20] were 102% and -49.2% (active), respectively.
In the case of `OB(O)c1cccc(-c2nc3ccc4[nH]ncc4c3c3c2CCCC3)c1`, the growth was 37.6% in assay [1]; 48.1% in assay [2]; -30.6% (active) in assay [3]; 78.4% in assay [4]; 56.7% in assay [5]; 53.9% in [6]. The growth was 68.1% in assay [7]; 35.5% in assay [8]; 35.6% in [9]; 91.9% in assay [10]; 81.1% in assay [11]; 65.6% in assay [12]. Besides, the growth in assay [13] was 48.8%; in assay [14], 35.1%; in assay [15], 29.3%; in [16] it was 38%; in [17] it was -11.5% (active); in assay [18], 15.2%. Further, the growth is 32.2% in [19] and 28.7% in assay [20].
In the case of `COC(=O)c1c2c(c(C)[n+]([O-])c1C)C(=O)C=C(NCc1ccc(OC)cc1)C2=O`, the growth in assay [1] is -43.9% (active); in assay [2], 3.5% (active); in [3], -97% (active); in assay [4], -73.8% (active); in [5], -45.7% (active); in [6], -6.9% (active). In addition, the growth in assay [7] was -96.6% (active); in [8], -75.1% (active); in [9], -12% (active); in assay [10], -6.37% (active); in assay [11], -22.2% (active); in assay [12], -57.6% (active). For the same compound, the growth is -63% (active) in assay [13]; -9.55% (active) in assay [14]; 28.4% in [15]; -11.5% (active) in [16]; 0.875% (active) in assay [17]; -15.4% (active) in [18]. Further, the growth in assay [19] is 3.4% (active); in [20], -35.5% (active).
`O=S(=O)(NCCCNc1nccc(-c2c(-c3ccc(F)c(O)c3)nc3occn23)n1)c1ccccc1`: the growth is 103% in assay [1]; 73.6% in assay [2]; 96.8% in assay [3]; 113% in assay [4]; 99.7% in assay [5]; 79.1% in assay [6]. Besides, the growth in assay [7] was 63%; in assay [8], 10.7%; in assay [9], 39.6%; in assay [10] it was 24.7%; in assay [11], 31.9%; in [12] it was 101%. Moreover, the growth in assay [13] is 79.1%; in assay [14] it was 75%; in assay [15] it was 122%; in assay [16], 70.1%; in assay [17] it was 96.5%; in assay [18] it was 101%. Besides, the growth is 79.1% in [19] and 78.2% in assay [20].
`CN(C)CCCn1c2c(c3ncccc3c1=O)C(=O)c1ccccc1-2`: the growth in [1] was 28.6%; in assay [2], 20.9%; in [3], 79%; in assay [4], 37.3%; in [5], 29%; in [6] it was 39%. The growth in [7] is 30.7%; in [8], 34.6%; in assay [9], 19.1%; in assay [10], 65%; in assay [11] it was 81.8%; in assay [12] it was 81.7%. Besides, the growth in assay [13] is 34.7%; in assay [14], 32%; in [15], 52.3%; in [16], 15.2%; in assay [17], 52.7%; in assay [18], 57.5%. Further, the figures for the growth in assay [19] and in [20] were 50.4% and 17.3%, respectively.
In the case of `Cn1cccc1C(=O)C1C(c2cccc([N+](=O)[O-])c2)C2C3CCCCC3CN2C12C(=O)Nc1ccc(Cl)cc12` (stereo not given), the growth in [1] was 41.7%; in assay [2], 41.9%; in [3], 37.4%; in assay [4], 53.2%; in assay [5], 53.8%; in assay [6], 35.2%. Besides, the growth in [7] was 64.5%; in assay [8] it was 60.1%; in [9], 37.3%; in assay [10], 83.2%; in assay [11] it was 66.5%; in [12], 46.4%. Further, the growth was 59.4% in assay [13]; 45.5% in assay [14]; 103% in assay [15]; 59.9% in assay [16]; 17.4% in assay [17]; 86% in assay [18]. Also, the growth in assay [19] is 58.6%; in [20] it was 28%.

Source of the values: PubChem BioAssay (NCI).
